Bioassay records from PubChem BioAssay.
Luciferase inh: inhibitors of firefly (Photinus pyralis) luciferase. purified P. pyralis luciferase, luminescence, biochemical. 76,000 tested, 2.5% active. Potency, µM (doses to about 115 µM), actives largely listed as inhibitors. AID 1347043; further: nearly all actives have a fitted effect of over 65% in size
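Inhibitors were tested against purified firefly luciferase in a biochemical, low-substrate format (both substrates at 10uM) and luminescence measured with a CCD imager.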
NIH3T3 tox: NIH 3T3 cell cytotoxicity; NIH 3T3 viability, CellTiter-Glo ATP luminescence, 48-72 h; 94,000 tested, 4.3% active; Potency, µM (series often up to 96.7 µM), for the others: top-dose activity change, negative = cytotoxicity, hits mostly inhibitors; further: nearly all actives have a fitted effect of over 55% in size
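Luminescent ATP readout (CellTiter-Glo, 10 min RT) after 48 or 72 hr compound exposure of NIH 3T3 cells seeded at 400 cells/well in 1536-well format; quantitative HTS.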
HEK293 tox: HEK 293 cell cytotoxicity | HEK 293 viability, ATP luminescence (CellTiter-Glo), 48-72 h | Potency, µM (doses to about 115 µM), inactives show at the highest dose activity change, negative = cytotoxicity, actives largely listed as inhibitors | 94,000 tested, 6.6% active | AID 1345083; further: nearly all actives have a fitted effect of over 60% in size
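Pintool-delivered compounds were incubated with HEK 293 cells (250 cells/well) at 37 degree Celsius for 48 or 72 hr. ATP-dependent luminescence (CellTiter-Glo) then reported remaining viable cells.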
hNpr1 antagonist: antagonists of human natriuretic peptide receptor Npr1; HEK293 hNpr1 GloSensor cGMP, ANP-stimulated luminescence; Potency, µM (series often up to 46.3 µM), for the others: top-dose activity change, negative = inhibition, usual class: inhibitors; 76,000 tested, 1.6% active; calls by dose curve; further: nearly all actives have a fitted effect of over 60% in size
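Compound pre-incubated 30 min at room temperature on GloSensor-loaded HEK293 cells stably carrying hNpr1 and the pGS-40F cGMP biosensor. Stimulation uses hNppA at 0.1 nM final; luminescence is taken at baseline and 20 min post-agonist.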
* hit, by the source's call; i = inactive; u = inconclusive; x = no result given; [ ] = remark or other dose. This is a sample that favours compounds with a hit; in the whole collection about 11% have one here. Unless noted, the call rests on the fitted dose curve; in most records, active means well fitted curve in the direction sought with a large enough effect; inconclusive means small, poorly fitted or top-dose-only effect, or another doubt; inactive means no such curve, though single readings can be large; an effect the other way counts as inactive or inconclusive. On the % scale 0 is the no-effect control and ±100 the full control effect; potency means the concentration at half of the fitted maximal effect.

SMILES | Luciferase inh | NIH3T3 tox | HEK293 tox | hNpr1 antagonist
COc1cc2c(cc1-c1cccnc1OC)NC(=O)C21CCN(C(C)=O)CC1 | i | u | -31.0%[172 µM] | -6.6%[70.6 µM]
COc1cc2c(cc1OCc1ccncc1)NC(=O)C21CCN(c2ccccn2)CC1 | i | u | u | -27.1%[70.6 µM]
O=C1CO[C@H]2CN(Cc3ncc[nH]3)C[C@H]2N1Cc1ccccn1 | i | i | i | 4.7%[70.6 µM]
CN(CCc1ccccn1)C[C@H]1CN2CC[C@H]1C[C@@H]2CNC(=O)Nc1ccccc1 | i | -7.1%[174 µM] | i | -1.1%[70.6 µM]
Cc1nc(-c2ccccc2Br)cc([C@H]2CN3CC[C@H]2C[C@@H]3CNC(=O)Nc2ccc(Cl)cc2)n1 | i | 35.5µM* | 22.4µM* | -5.6%
O=C1NC2(CCN(Cc3cccnc3)C2)COc2ccccc21 (stereo not given) | i | 35.5µM* | 79.4µM* | 5.6%[70.6 µM]
Cc1noc(C)c1S(=O)(=O)N1[C@H]2CC[C@@H]1c1cnc(-c3ccc(F)cc3)nc1C2 | i | u | 44.7µM* | u
COc1cc2c(cc1OCc1ccncc1)NC(=O)C21CCN(C(=O)c2cccnc2)CC1 | i | 35.5µM* | 4.3% | 0.7%
CCS(=O)(=O)N1[C@H]2CC[C@@H]1c1cnc(-c3ccc(F)cc3)nc1C2 | i | -29.9% | 39.8µM* | u
CN1CCc2c([nH]c3ccccc23)C12CCNCC2 | i | u | 89.1µM* | -0.6%
COc1ccc(S(=O)(=O)NC[C@H]2C[C@@H]3CCN2C[C@@H]3CN(C)Cc2ccccc2)cc1 | i | -1.5% | -19.9% | 0.6%
c1ccc(Nc2cc3c(cn2)CN(CC2CC2)CCN3)cc1 | 35.5µM* | u | 35.5µM* | 4.4%[70.6 µM]
Cn1nc(-c2cccs2)cc1[C@H]1CN2CC[C@H]1C[C@@H]2CNC(=O)NCc1ccccc1 | i | -29.8% | -15.4% | 0.1%
Cc1ccsc1C(=O)N1CCC2(CC1)NCc1ccccc1-n1ccnc12 | i | 28.2µM* | -16.7% | -9.0%
CCC(=O)N1[C@H]2CC[C@@H]1c1cnc(-c3ccc(F)cc3)nc1C2 | i | -23.8% | -21.5% | u
CCC(CC)c1cc([C@H]2CN3CC[C@H]2C[C@@H]3CNC(=O)Nc2ccc(C(C)=O)cc2)nc(-c2ccncc2)n1 | i | 17.8µM* | 25.1µM* | 4.8%
CS(=O)(=O)N1C[C@@H]2C[C@H](C1)c1ccc(NC(=O)c3ccncc3)c(=O)n1C2 | i | u | i | 10.6%[70.6 µM]
O=C(NC1CC1)[C@H]1CN2CCC1C[C@@H]2Cn1cc(C2(O)CCCCC2)nn1 (stereo not given in full) | i | -3.8%[174 µM] | 3.0%[172 µM] | 4.6%[70.6 µM]
COc1ccc(S(=O)(=O)NC[C@H]2C[C@@H]3CCN2C[C@@H]3CN2CCC(Cc3ccccc3)CC2)cc1 | i | 12.6µM* | u | -15.9%
CC[C@H]1CN2CC[C@H]1C[C@@H]2CNC(=O)Nc1ccc(Oc2ccccc2)cc1 | i | 28.2µM* | 25.1µM* | -8.4%[70.6 µM]
CC[C@H]1CN2CC[C@H]1C[C@@H]2COC(=O)Nc1cccc2ccccc12 | i | 50.1µM* | u | -8.8%[70.6 µM]
C#CCN(C)C[C@H]1CN2CC[C@H]1C[C@@H]2CNC(=O)Nc1ccccc1 | u | -5.9%[174 µM] | 0.5%[172 µM] | 6.5%[70.6 µM]
COc1ccc(C(=O)N2CCC3(CC2)c2nccn2-c2ccccc2CN3C)cc1 | i | i | -3.3% | 1.9%
COc1ccccc1-c1cc([C@H]2CN3CC[C@H]2C[C@@H]3COC(=O)Nc2ccc(C(C)(C)C)cc2)n(C)n1 | i | 22.4µM* | 25.1µM* | -1.8%
COc1cc2c(cc1OCC1CC1)NC(=O)C21CCN(C(=O)c2cccc(O)c2)CC1 | i | -21.8%[138 µM] | u | 3.9%[70.6 µM]
Cc1nc(-c2ccc(F)cc2)cc([C@H]2CN3CC[C@H]2C[C@@H]3CNC(=O)Nc2cccc(C#N)c2)n1 | i | 22.4µM* | u | -15.0%
Cn1nccc1C(=O)N1[C@H]2CC[C@@H]1c1cnc(-c3ccc(F)cc3)nc1C2 | i | u | u | u
C#C[C@H]1CN2CC[C@H]1C[C@@H]2CNCc1cccc(Cl)c1 | i | u | 126µM* | -4.5%[70.6 µM]
O=C(c1ccoc1)N1CCC2(CC1)NCc1ccccc1-n1ccnc12 | i | -7.6% | -0.9% | -0.4%
